# Assay results: PubChem BioAssay (EPA / NIEHS)
# Results filed as inconclusive are left out. Active and inactive are the calls of the source. The calls were made as follows, unless noted: active = hit-call score of the fitted dose curve at least 0.9, where 1 is the maximum; inactive = score below 0.9.
# Experiments:
# [1] = CCTE_Shafer_MEA_dev_correlation_coefficient_mean: CCTE's Neural Network Formation Assay for Mean Correlation Coefficient, Shafer Lab (AID 2284093);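 also: well mean pairwise spike train correlation integrated as AUC over recording days 5 to 12; potency fitted for loss of correlation relative to DMSO vehicle wells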
# How it was run: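 Rat cortical cultures, 1.5 x 10^5 cells/well, dosed from day 0 for 12 days. Spontaneous spikes recorded DIV 5/7/9/12; electrode-pair correlation coefficients averaged, AUC taken. Fit in loss direction vs DMSO.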
# [2] = IUF_NPC1b_proliferation_BrdU_72hr: Leibniz Research Institute for Environmental Medicine (IUF) 72-hour Neural Progenitor Cell Bromodeoxyuridine (BrdU) Proliferation Assay (NPC1b) (AID 2284207)
# How it was run: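 Human fetal cortex-derived (GW 16-19) neural progenitor spheres, 0.25-0.35 mm, one per well in EGF/FGF proliferation medium, exposed to compound for 72 h at 37C, pH 7.2-7.6. BrdU incorporation over the final 16 h read by luminescence ELISA, relative to DMSO.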
# [3] = IUF_NPC1a_proliferation_area_72hr: Leibniz Research Institute for Environmental Medicine (IUF) 72-hour Neural Progenitor Cell Proliferation Area Assay (NPC1a) (AID 2284208)
# How it was run: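 Measured in 3D suspension: each well held one primary hNPC sphere grown with EGF and FGF at pH 7.2-7.6. Compound stayed on for 72 h, then area was imaged; spheres lacking growth factors defined reduced proliferation.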
# [4] = IUF_NPC1_viability_72hr: Viability Assessment at 72 hours in the Leibniz Research Institute for Environmental Medicine (IUF) Neural Progenitor Cell Proliferation Assay (NPC1) (AID 2284209)
# How it was run: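 Spheres of primary human neural progenitors were plated singly in proliferation medium and treated for 72 h. Mitochondrial reduction of resazurin was then measured by fluorescence and analysed against DMSO controls.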
# [5] = CCTE_Mundy_HCI_Cortical_Synap_Neur_Matur_NeuriteSpotCountPerNeuriteLength: CCTE's Synaptogenesis and Neurite Maturation Assay in rat cortical cells for Neurite Spot Count per Neurite Length, Mundy Lab (AID 2284210)
# How it was run: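 Synaptophysin spots per unit neurite length, measured by automated imaging of MAP2/synaptophysin/Hoechst-stained neurons. Cultures from rat cortex received chemical at DIV 7 with media change through DIV 12; glial growth arrested by AraC at DIV 5; DMSO baseline.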
# [6] = CCTE_Mundy_HCI_Cortical_Synap_Neur_Matur_BPCount: CCTE's Synaptogenesis and Neurite Maturation Assay in rat cortical cells for Branch Point Count, Mundy Lab (AID 2284211)
# How it was run: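 HCI read-out of branch points from MAP2/synaptophysin/Hoechst immunofluorescence; rat cortical cultures, AraC DIV 5, dosing DIV 7, fixed DIV 12; fit in positive direction vs DMSO baseline.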
# [7] = CCTE_Mundy_HCI_Cortical_NOG_NeuriteCount: CCTE's Neurite Outgrowth Assay in rat cortical cells for Neurite Count, Mundy Lab (AID 2284212);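 also: cells fixed about two days after chemical exposure began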
# How it was run: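 Rat cortical primary cells; compound added 2 h post-plating, 1/10 dilution of working solution. Anti-betaIII-tubulin/AF488 ICC; ArrayScan neurite count vs DMSO.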
# [8] = CCTE_Mundy_HCI_Cortical_NOG_NeuriteLength: CCTE's Neurite Outgrowth Assay in rat cortical cells for Neurite Length, Mundy Lab (AID 2284213)
# How it was run: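 First, rat primary cortical cells were plated and, 2 h later, given test chemical as a 1/10 dilution. Finally, βIII-tubulin immunostaining enabled automated imaging of neurite length.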
# [9] = CCTE_Mundy_HCI_Cortical_Synap_Neur_Matur_NeuriteLength: CCTE's Synaptogenesis and Neurite Maturation Assay in rat cortical cells for Neurite Length, Mundy Lab (AID 2284214)
# How it was run: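 Cultures of rat primary cortical cells received chemical at DIV 7 and were fixed at DIV 12, after glial arrest with AraC at DIV 5. Neurite length was measured by automated imaging of MAP2 immunofluorescence.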
# [10] = CCTE_Mundy_HCI_Cortical_Synap_Neur_Matur_NeuriteSpotCountPerNeuron: CCTE's Synaptogenesis and Neurite Maturation Assay in rat cortical cells for Neurite Spot Count per Neuron Count, Mundy Lab (AID 2284215)
# How it was run: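 Developing rat cortical neurons, with glia suppressed by AraC, are exposed to chemicals from DIV 7 to DIV 12. Automated fluorescence imaging of MAP2-labelled neurites and synaptophysin puncta yields a count per neuron, normalised against DMSO wells.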
# [11] = CCTE_Mundy_HCI_Cortical_Synap_Neur_Matur_SynapseCount: CCTE's Synaptogenesis and Neurite Maturation Assay in rat cortical cells for Synapse Count, Mundy Lab (AID 2284218)
# How it was run: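 Cells were plated, allowed 2 hr to attach, treated with AraC at DIV 5, then exposed to chemicals from DIV 7 until DIV 12. After fixation and MAP2/synaptophysin immunolabelling, synapses per neuron were quantified by automated imaging against DMSO.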
# [12] = CCTE_Mundy_HCI_Cortical_Synap_Neur_Matur_NeuriteCount: CCTE's Synaptogenesis and Neurite Maturation Assay in rat cortical cells for Neurite Count, Mundy Lab (AID 2284222);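 also: exposure from day 7 to day 12 in vitro with readout at day 12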
# How it was run: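 Primary rat cortical cells were plated, treated with AraC at DIV 5, then exposed to chemicals from DIV 7 through DIV 12. After fixation and immunostaining for MAP2 and synaptophysin, imaging quantified neurites, with DMSO as the negative control.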
# [13] = CCTE_Mundy_HCI_Cortical_Synap_Neur_Matur_CellBodySpotCount: CCTE's Synaptogenesis and Neurite Maturation Assay in rat cortical cells for Cell Body Spot Count, Mundy Lab (AID 2284223)
# How it was run: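 Chemicals were applied to AraC-treated rat primary cortical cells at DIV 7 and measured at DIV 12. Fixed cells were labelled for MAP2, synaptophysin and nuclei, and high-content imaging gave cell body synaptophysin spot counts per neuron relative to DMSO.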
# [14] = CCTE_Mundy_HCI_hNP1_Pro_ResponderAvgInten: CCTE's Proliferation Assay in human neuroprogenitor cells, Mundy Lab (AID 2284224; active = hit-call score of the fitted dose curve at least 0.9, where 1 is the maximum)
# How it was run: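 Proliferation was scored as BrdU labelling intensity in human neural progenitors derived from WA09 embryonic cells, measured 26.25 hours after chemical dosing. Activity was fitted relative to DMSO.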
# [15] = CCTE_Mundy_HCI_Cortical_NOG_NeuronCount: CCTE's Neurite Outgrowth Assay in rat cortical cells for Neuron Count, Mundy Lab (AID 2284236; active = hit-call score of the fitted dose curve at least 0.9, where 1 is the maximum;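 also: neurons counted by imaging betaIII-tubulin and Hoechst stained cortical cells; cells exposed to compound for about 48 hours before fixation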)
# How it was run: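 Read-out: neuron number by high-content imaging of betaIII-tubulin (Alexa Fluor-488) and Hoechst-labelled rat primary cortical cells.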
# [16] = CCTE_Mundy_HCI_Cortical_NOG_BPCount: CCTE's Neurite Outgrowth Assay in rat cortical cells for Branch Point Count, Mundy Lab (AID 2284237)
# How it was run: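 Measured 50.33 h after dosing, this morphology endpoint uses rat primary cortical cultures labelled for betaIII-tubulin. Branch points are quantified by high-content imaging, with DMSO as negative control and baseline.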
# [17] = CCTE_Mundy_HCI_hNP1_Casp3_7: CCTE's Caspase-Glo 3/7 Assay in human neuroprogenitor cells for Apoptosis, Mundy Lab (AID 2284240)
# How it was run: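 Apoptosis is scored by activated caspase-3/7 luminescence in WA09-derived neural progenitor cells, measured 26.5 h after chemical dosing. Values represent gain of signal relative to DMSO vehicle.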
# [18] = CCTE_Mundy_HCI_hNP1_CellTiter: CCTE's Cell Titer-Glo 2 Assay in human neuroprogenitor cells for Viability, Mundy Lab (AID 2284241; active = hit-call score of the fitted dose curve at least 0.9, where 1 is the maximum)
# How it was run: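 Human neural progenitor cells (hNP1, WA09-derived) were plated on poly-L-ornithine/laminin and grown 40 to 44 hours at 37 °C, 5% CO2 before chemical addition. Twenty-four hours later, ATP was measured by CellTiter-Glo luminescence; loss of signal versus DMSO indicates reduced viability.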
# [19] = IUF_NPC2c_oligodendrocyte_migration_120hr: Leibniz Research Institute for Environmental Medicine (IUF) 120-hour Neural Progenitor Cell Migration Assay for Oligodendrocyte Migration (NPC2c) (AID 2284297);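 also: O4-positive oligodendrocyte migration distance divided by radial glia migration distance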
# How it was run: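 Using fetal brain neural progenitor spheres differentiating in N2 medium at 37C, compounds were present for 120 h. Oligodendrocyte migration distance, normalized to radial glia migration, was measured from imaged O4 staining.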
# [20] = IUF_NPC2a_radial_glia_migration_120hr: Leibniz Research Institute for Environmental Medicine (IUF) 120-hour Neural Progenitor Cell Migration Assay for Radial Glia Migration (NPC2a) (AID 2284298)
# How it was run: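 Exposure of 0.3 mm primary hNPC spheres runs day 0 to 120 h with a half-volume medium change at day 3. Fixed cells get Hoechst staining; high-content analysis of nuclear positions yields radial glia migration distance per well, compared against DMSO controls.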
# [21] = IUF_NPC2a_radial_glia_migration_72hr: Leibniz Research Institute for Environmental Medicine (IUF) 72-hour Neural Progenitor Cell Migration Assay for Radial Glia Migration (NPC2a) (AID 2284299)
# How it was run: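 Single 0.3 mm neurospheres were plated per well in N2 differentiation medium and exposed from the start of differentiation. After 72 hours, brightfield images were taken and radial glia migration from the sphere core edge was measured manually in four directions, averaged per well.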
# [22] = IUF_NPC2b_neuronal_migration_120hr: Leibniz Research Institute for Environmental Medicine (IUF) 120-hour Neural Progenitor Cell Migration Assay for Neuron Migration (NPC2b) (AID 2284300)
# How it was run: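 Fetal human NPC spheres migrate on PDL/laminin during 120 h compound treatment; neuronal migration distance, glia-normalized, scored versus DMSO control.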
# [23] = IUF_NPC3_neuronal_differentiation_120hr: Leibniz Research Institute for Environmental Medicine (IUF) 120-hour Neuronal Differentiation Assay (NPC3) (AID 2284301)
# How it was run: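 Value is percent TUBB3-positive neurons among Hoechst-stained nuclei in the migration area, scored by trained CNN after 120 h differentiation. Primary hNPC spheres on poly-D-lysine/laminin, N2 medium, continuous dosing from day 0, half-refeed day 3; DMSO reference.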
# [24] = IUF_NPC4_neurite_length_120hr: Leibniz Research Institute for Environmental Medicine (IUF) 120-hour Neuronal Morphology Assay for Neurite Length (NPC4) (AID 2284302)
# How it was run: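 Neurite length, the mean in um across TUBB3-stained neurons, is derived by skeletonization of high-content images after 120 h differentiation. Compound exposure, 7 concentrations plus solvent control, ran from plating of hNPC spheres on poly-D-lysine/laminin, with medium half-replaced on day 3.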
# [25] = IUF_NPC5_oligodendrocyte_differentiation_120hr: Leibniz Research Institute for Environmental Medicine (IUF) 120-hour Oligodendrocyte Differentiation Assay (NPC5) (AID 2284304; active = hit-call score of the fitted dose curve at least 0.9, where 1 is the maximum;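 also: primary human fetal neural progenitor spheres plated to migrate and differentiate; share of O4-positive cells among Hoechst nuclei found by CNN image analysis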)
# How it was run: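 After plating on poly-D-lysine/laminin, fetal-derived hNPC spheres differentiated for 120 h at 37C in compound-containing N2 medium, refreshed by half on day 3. O4 immunostaining over Hoechst nuclei in the migration zone gave oligodendrocyte percentage relative to DMSO.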
# [26] = IUF_NPC2-5_cytotoxicity_72hr: Cytotoxicity Assessment at 72 hours in the Leibniz Research Institute for Environmental Medicine (IUF) Neural Progenitor Cell Migration and Differentiation Assay for Cytotoxicity (NPC2-5) (AID 2284306; active = hit-call score of the fitted dose curve at least 0.9, where 1 is the maximum;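 also: LDH release into supernatant measured by resorufin fluorescence marking membrane damage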)
# How it was run: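 Membrane-integrity cytotoxicity at 72 h, read as LDH-driven resorufin fluorescence in supernatant. hNPC spheres from fetal cortex differentiate on coated plates in N2 medium, 37C, 5% CO2; seven serial compound concentrations plus solvent control (DMSO ≤0.1%).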
# [27] = IUF_NPC2-5_cytotoxicity_120hr: Cytotoxicity Assessment at 120 hours in the Leibniz Research Institute for Environmental Medicine (IUF) Neural Progenitor Cell Migration and Differentiation Assay (NPC2-5) (AID 2284307; active = hit-call score of the fitted dose curve at least 0.9, where 1 is the maximum)
# How it was run: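 Membrane-integrity loss is quantified by LDH in supernatant after five days of exposure of migrating, differentiating human fetal NPC spheres; seven serially diluted concentrations are tested with DMSO kept at or below 0.1%.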
# [28] = IUF_NPC2-5_cell_number_120hr: Cell Number Assessment at 120 hours in the Leibniz Research Institute for Environmental Medicine (IUF) Neural Progenitor Cell Migration and Differentiation Assay (NPC2-5) (AID 2284308);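 also: count of Hoechst-stained nuclei in migration zone around plated human neural progenitor spheres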
# How it was run: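 Seven-point serial dilutions plus solvent control were applied to plated 0.3 mm hNPC spheres at differentiation start, with medium half-replaced at day 3. Nuclei positive for Hoechst in the migration zone were enumerated at 120 h.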
# [29] = IUF_NPC2-5_viability_120hr: Viability Assessment at 120 hours in the Leibniz Research Institute for Environmental Medicine (IUF) Neural Progenitor Cell Migration and Differentiation Assay (NPC2-5) (AID 2284312)
# How it was run: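 Alamar blue resorufin fluorescence read after 5 days of differentiation, with compound present from day 0 and replenished at day 3. Primary hNPC spheres on laminin-coated plates, 37C; seven concentrations plus solvent control, fitted against DMSO.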
# [30] = CCTE_Mundy_HCI_iCellGluta_NOG_NeuriteLength: CCTE's Neurite Outgrowth Assay in iCellGluta cells for Neurite Length, Mundy Lab (AID 2284318; active = hit-call score of the fitted dose curve at least 0.9, where 1 is the maximum)
# How it was run: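 Automated high-content imaging of betaIII-tubulin (Alexa Fluor-488) and Hoechst-stained cells gave neurite length, normalized to the DMSO baseline.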
# [31] = IUF_NPC1_cytotoxicity_72hr: Cytotoxicity Assessment at 72 hours in the Leibniz Research Institute for Environmental Medicine (IUF) Neural Progenitor Cell Proliferation Assay (NPC1) (AID 2284332; active = hit-call score of the fitted dose curve at least 0.9, where 1 is the maximum;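 also: rising LDH signal means more cytotoxicity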)
# How it was run: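 Membrane-integrity loss is scored from LDH released into the medium, detected as resorufin fluorescence, with activity fitted upward relative to baseline. Test material stays on human fetal-derived progenitor spheres for 72 h.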
# [32] = CCTE_Mundy_HCI_iCellGluta_NOG_NeuronCount: CCTE's Neurite Outgrowth Assay in iCellGluta cells for Neuron Count, Mundy Lab (AID 2284340; active = hit-call score of the fitted dose curve at least 0.9, where 1 is the maximum;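 also: cells fixed about 48 h after compound addition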)
# How it was run: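 Neuron count read by automated high-content imaging of Hoechst 33342 and betaIII-tubulin/Alexa Fluor-488 labelling in human iPSC glutamatergic neurons. Activity fitted relative to DMSO.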
# [33] = CCTE_Mundy_HCI_iCellGluta_NOG_NeuriteCount: CCTE's Neurite Outgrowth Assay in iCellGluta cells for Neurite Count, Mundy Lab (AID 2284342; active = hit-call score of the fitted dose curve at least 0.9, where 1 is the maximum;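 also: chemical exposure about 48 hours starting 2 hours after plating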)
smiles,measurement,setting,value
CC1(C)[C@@H](C=C(Cl)Cl)[C@@H]1C(=O)O[C@@H](C#N)c1ccc(F)c(Oc2ccccc2)c1,AC50,[1],5.16 µM (active)
same,outcome,[2],inactive
same,outcome,[3],inactive
same,outcome,[4],inactive
same,outcome,[5],inactive
same,outcome,[6],inactive
same,outcome,[7],inactive
same,outcome,[8],inactive
same,outcome,[9],inactive
same,outcome,[10],inactive
same,outcome,[11],inactive
same,outcome,[12],inactive
same,outcome,[13],inactive
same,outcome,[14],inactive
same,outcome,[15],inactive
same,outcome,[16],inactive
same,outcome,[17],inactive
same,outcome,[18],inactive
same,outcome,[19],inactive
same,outcome,[20],inactive
same,outcome,[21],inactive
same,outcome,[22],inactive
same,outcome,[23],inactive
same,outcome,[24],inactive
same,outcome,[25],inactive
same,outcome,[26],inactive
same,outcome,[27],inactive
same,outcome,[28],inactive
same,outcome,[29],inactive
same,outcome,[30],inactive
same,outcome,[31],inactive
same,outcome,[32],inactive
same,outcome,[33],inactive
